Screen size: about 68,000 compounds; about 2,700 (4%) showed an effect of 50% or more. The list comes from a sample in which strong results are over-represented; it also holds similar structures and randomly drawn compounds.

This test concerns Plasmodium berghei. The test is described as follows: Screen against P. berghei liver stage (PbLuc), transformed with Luciferase, at 2uM. The format is functional, HepG2. Particulars: tested at 2 uM.
In the case of `CCn1cc(-c2nn3c(C(F)(F)F)nnc3s2)cn1`, the INHIBITION is listed as -21.49%.
With `CCN(CCO)C[C@@H]1CN(c2nc(C)cc(C)n2)C[C@@H]1CO` the figure was 5.88%; with `COCCCN1CC2(CCN(C(=O)c3ccc(=O)n(C)c3)CC2)CC1=O`, 44.23%.
In the case of `CCc1nnsc1C(=O)NCCc1nnc2n1CCC2` it was -8.74%.
As for `Cc1ccc([C@@H]2CN(S(=O)(=O)C(C)C)C[C@H]2N(C)C)cc1`, the INHIBITION was 4.47%.
On to `Cc1cc(C2CCC2)nc(N2CCN(Cc3nccn3C)CC2)n1`, for which the INHIBITION amounted to 35.46%.
Take `COCCOCCC(=O)Nc1c(-c2ccc(F)cc2)ncn1C`: the INHIBITION is on record as 35.68%.
For the molecule `COCC(=O)NCc1cccc(Br)c1`, the INHIBITION is listed as 0.26%.
Consider `Nc1cc(CCC2CN(Cc3ccc4cc[nH]c4c3)CCO2)ccn1` (configuration not stated), for which the INHIBITION is recorded as 52.69%.
In the case of `CCC1=N[C@@]2(CC[C@@H]3CN(Cc4ccc(Cl)cc4)C[C@@H]32)C(=O)N1C` it was 17.51%; in that of `CC(C)(C)C(=O)NS(=O)(=O)c1ccc(C#N)c(C(F)(F)F)c1`, 1.52%.
For the molecule `COc1ccccc1C(CNC(=O)NCc1cc[nH]n1)N1CCCC1` (configuration not stated), the INHIBITION is -10.44%.
In the case of `Cc1cnn(CC2CCCCN2CCS(C)(=O)=O)c1` (configuration not stated) it was 44.41%; in that of `c1cncc(CN2CCn3cc(Cn4cccn4)nc3C2)c1`, 15.39%.
For the molecule `Cc1cc(CN(C)c2nc(-c3ccco3)nc3c2CCN(C)CC3)on1`, the INHIBITION came out at 67.05%.
In the case of `CN(Cc1ccc(F)cc1C#N)CC(F)(F)F` it was 4.12%; in that of `NC(=O)C(NC(=O)COC1CCCC1)c1ccccc1` (configuration not stated), -6.27%.
In the case of `CCc1nnc(SC2CCCN(c3cccc(F)c3)C2=O)n1C` (configuration not stated) it was 77.68%; in that of `Cc1c(CCC(=O)N2CCCC2c2ccnc(N(C)C)c2)cnn1C` (configuration not stated), 24.13%.
`Cc1cccc(C(=O)NCc2ccccc2)n1`: the INHIBITION was 5.09%.
With `Cc1nc(C)n(CC2CCCN2Cc2ncc(C(C)(C)C)o2)n1` (configuration not stated) the figure was -39.72%; with `Cc1cc(CN2CCN(C(=O)NCc3c(C)noc3C)CC2)on1`, 70.27%; with `Cn1nc(C(=O)N2CCOCC2)c2c1CN(CC1CCC1)C2`, 36.29%.
In the case of `CCN(Cc1ccc2c(c1)OCO2)S(=O)(=O)N(C)C(C)C` it was 41.99%.
In the case of `CC(C)OCCn1nnnc1Cc1ccc(Br)cc1` it was -21.99%; in that of `COc1ccc(C(O)CNC(=O)Nc2cc(C)nn2C)cc1` (configuration not stated), 34.83%.
Regarding `COc1ccc(-c2ccc(C(=O)O)c(F)c2)c(F)c1`, the INHIBITION is given as 17.01%.
As for `CC(C)n1cnnc1C1CCCN(S(=O)(=O)CC2CCCC2)C1` (configuration not stated), the INHIBITION stood at 60.42%.
In the case of `c1csc(CN2Cc3[nH]nc(COCC4CC4)c3C2)c1` it was 58.98%.
Consider `NC(=O)CCSc1ccccc1NCc1ccc(Cl)s1`, for which the INHIBITION is 22.75%.
With `Cc1cnn(CC2CN(c3ccc(C#N)cn3)CCO2)c1` (configuration not stated) the figure was -11.2%; with `CS(=O)(=O)CCC(=O)Nc1cc(Cl)c(Cl)cn1`, 38.49%.
On to `Cc1c(C(C)NC(=O)Nc2ccc(F)cc2F)cnn1C` (configuration not stated), for which the INHIBITION came out at -41.11%.
For `CC(C)(C)c1n[nH]c(C2CN(C(=O)c3ccsc3)CCO2)n1` (configuration not stated), the INHIBITION came out at 31.19%.
With `COCCN1CC2(CCOCC2)c2cc(NC(=O)C3CC=CC3)ccc21`, the INHIBITION is 26.31%.
Regarding `O=C(c1ccc(F)c(Br)c1)N1CCCN2CCCC2C1` (configuration not stated), the INHIBITION is listed as -4.48%.
With `CC(C)(CN1CCC(Cc2ccc(CO)cc2)C1)N1CCOCC1` (configuration not stated) the figure was -57.88%; with `Fc1ccc(OCCCNC2=NCCN2)cc1`, 6.36%.
In the case of `CC(=O)N1CCN(C(=O)c2cnc(OC(C)C)c(Cl)c2)CC1` it was 55.36%.
As for `CC(C)CN1CCc2[nH]cnc2C12CCN(C(=O)c1cccnc1)CC2`, the INHIBITION is 0.3%.
As for `CCc1nc(CN(C)C2CCN(CCNS(=O)(=O)CC)C2)no1` (configuration not stated), the INHIBITION worked out at 20.71%.
With `CO[C@@H]1CCC[C@@H](NC(=O)CCCn2cncn2)[C@H]1O` the figure was -32.51%.
With `CC(C)C(=O)N1CCC12CCCN(C(=O)c1ccccc1)C2` (configuration not stated) the figure was -1.55%; with `CCn1cc(NC(=O)NCC(C)O)cn1` (configuration not stated), 62.13%; with `CN1CCCC(CCC(=O)NCCc2nnc(N)s2)C1` (configuration not stated), 49.25%.
Consider `CC(CNC(=O)N1CCN(CC(F)F)CC1)Cc1cccs1` (configuration not stated), for which the INHIBITION was -47.2%.
In the case of `CCOC(=O)c1ccc(N2CCN(Cc3c(C)nn(C)c3Cl)CC2)nc1`, the INHIBITION is given as 55.7%.
In the case of `CC1c2ncc(Cn3cncn3)n2CCN1C(=O)Cc1cccs1` (configuration not stated) it was 28.77%; in that of `NCC(c1ccc(Cl)cc1)N1CCc2sccc2C1` (configuration not stated), -5.59%.
On to `CC(=O)c1ccc(Cl)c(Cl)c1OCC(=O)NC(C)C`, for which the INHIBITION worked out at 26.27%.
With `CCOCCN1CCN(Cc2cccc(C(=O)N(C)C)c2)CC1` the figure was 10.62%; with `Cc1cccc(C(=O)NC2CCN(c3cnn(C)c3)C2=O)c1C` (configuration not stated), 13.53%.
With `CCc1noc(C(C)N2CCN(c3ncnc4sccc34)CC2)n1` (configuration not stated) the figure was 52.89%.
With `COc1cc(N2CCC3(CC2)CC(N2CCN(C)CC2)CO3)ncn1` (configuration not stated) the figure was -39.89%; with `O=C1CC[C@@H](C(=O)N2CCC(Cn3cc(C4CCCCC4)nn3)CC2)N1`, 17.61%; with `Cc1ccc(CNCC2Cn3nnc(-c4cccc(F)c4)c3CO2)o1` (configuration not stated), -17.26%.
On to `Cc1cnc(CNc2ncc(C)c(-c3cnn(C)c3)n2)cn1`, for which the INHIBITION is recorded as -20.35%.
For the molecule `Cc1c(C(C)NC2CCOCC2)cnn1-c1ccc(F)cc1F` (configuration not stated), the INHIBITION is on record as 69.67%.
As for `CC(C)NC(=O)CS(=O)(=O)Cc1cc(Cl)c2c(c1)OCCO2`, the INHIBITION is listed as 14.82%.
In the case of `Cc1ccc(CN(C(=O)NCC(c2cccs2)N(C)C)C2CC2)o1` (configuration not stated) it was -38.2%; in that of `Cc1cccc(CN2CCC3(CC2)NC(=O)C[C@H]3c2cnn(C)c2)n1`, 14.65%.
In the case of `Cn1nc2c(cc1=O)CN(Cc1nc(-c3ccccn3)no1)CC2` it was 50.75%; in that of `Cc1ccc(C(=O)N(C)Cc2cscn2)c(=O)[nH]1`, 44.39%; in that of `CCCOC1CCCN(C(=O)c2cnc(-c3csc(C)n3)nc2O)C1` (configuration not stated), -20.84%.
With `Fc1cccc(N2CCCC3(CN(Cc4cccnc4)CCO3)C2)c1` (configuration not stated) the figure was -18.59%; with `O=C(CCn1cncn1)N1C[C@@H]2CC[C@H]1CN(Cc1cccnc1)C2`, 44.37%; with `Cc1nn(C)c(Cl)c1C1CCCN1CC(=O)N1CCCCC1` (configuration not stated), -0.9%.
With `CC(CN1CCOCC1)NC(=O)N1CCCC1` (configuration not stated), the INHIBITION is 34.93%.
In the case of `O=S(=O)(CCc1ccccc1)Nc1cc(Cl)ccn1` it was 0.51%; in that of `CCS(=O)(=O)c1ccc(N2CCC(NC(=O)NC(C)CO)CC2)cc1` (configuration not stated), 7.85%; in that of `COc1ccnc(N2CCN(C(=O)c3cscn3)CC2)n1`, 50.98%.
For the molecule `O=C(c1cc(C2CC2)[nH]n1)N1CCN(Cc2ccc(Cl)cc2)CC1`, the INHIBITION stood at 59.99%.
For the molecule `CCn1nc(C)c(S(=O)(=O)Nc2cccc(C(=O)O)c2C)c1C`, the INHIBITION is given as -4.15%.
For `CC(C)Cc1noc(-c2ccc(NCc3noc(C(C)C)n3)nc2)n1`, the INHIBITION is 42.17%.
In the case of `CCN1C[C@H]2CCN(C(=O)Cc3cccc(OC)c3)CC[C@H]2S1(=O)=O` it was -8.72%.
Take `Cc1cc(C(=O)N2CC[C@@]3(C[C@@H](NS(C)(=O)=O)CCO3)C2)no1`: the INHIBITION is given as 19.51%.
For the molecule `CC(Cn1cccn1)NCCCc1nc(-c2cccs2)no1` (configuration not stated), the INHIBITION was 21.39%.
With `c1cc(CN2CCC3(CC2)COC(COCC2CC2)C3)cs1` (configuration not stated) the figure was -9.14%; with `CC1CN(c2ncnc3sccc23)CCN1c1nccs1` (configuration not stated), 38.01%; with `Cc1noc(C)c1C(=O)NCCN1CCOCC1`, 63.46%.
In the case of `Cc1ncccc1CNC(CCO)C1CCCCC1` (configuration not stated), the INHIBITION turned out to be -16.72%.
With `NCCO[C@H]1C[C@@H](O)C12CCN(Cc1c(F)cccc1F)CC2`, the INHIBITION is on record as 2.9%.
With `CN1C(=O)C2(CCN(CC3CCC3)C2)c2ccccc21` (configuration not stated) the figure was 19.05%; with `CCc1nc(CN2CCCN(C(=O)c3cnc(C)cn3)CC2)cs1`, -12.19%.
For the molecule `O=C(O)c1ccccc1-n1cnc(CN2CCCCCC2)c1`, the INHIBITION was determined as 25.41%.
With `Cc1noc(C)c1C(=O)NCC(C)N(C)C` (configuration not stated) the figure was 8.37%.
Take `CCc1[nH]ncc1C(=O)N1CCN(c2nc(C)cc(OC)n2)CC1`: the INHIBITION is reported as 51.83%.
Consider `Cc1ccc2nnc(C(=O)NCCCn3cccn3)nc2c1`, for which the INHIBITION turned out to be -41.49%.
In the case of `N#Cc1cccc(NC(=O)C2CCCN2c2nccs2)c1` (configuration not stated) it was 6.77%.
In the case of `CCNC(=O)C1CCN(Cc2csc(-c3ccc(C)o3)n2)CC1` it was 50.12%.
Consider `CCN1CCN(c2ccc(CNC(=O)c3ccc(Cl)o3)cn2)CC1`, for which the INHIBITION worked out at 66.93%.
Regarding `CN(Cc1nnnn1C1CC1)c1cccc2ccccc12`, the INHIBITION is listed as 4.86%.
As to `Cn1nc(Br)c2c(NCCNc3ncccn3)ncnc21`, the INHIBITION was 33.11%.
As for `CC(=O)c1ccccc1-c1cc(C(=O)O)cc(S(=O)(=O)NC(C)C)c1`, the INHIBITION amounted to 17.48%.
For `Cc1nc(C)n(CC2CN(CCc3ccncc3)CCO2)n1` (configuration not stated), the INHIBITION turned out to be 70.27%.
For `Cc1ncc(CN(C)C(=O)Nc2ccc(CN3CCOC3=O)cc2)s1`, the INHIBITION amounted to 10.61%.
With `COc1ccc2[nH]cc(C(=O)CNc3nc(C)cs3)c2c1` the figure was 20.71%; with `O=C(CCNC(=O)c1ccc(Cl)cc1)NCc1nc(C2CC2)no1`, 60.34%.
On to `Cc1cc(C)cc(N(C)S(=O)(=O)c2cc(C(=O)O)cs2)c1`, for which the INHIBITION was -8.84%.
In the case of `O=C(CCNC(=O)C1CCCC1)NCc1ccccc1Cn1cncn1` it was -14.17%; in that of `CS(=O)(=O)N1CCCC1c1ccnc2nccn12` (configuration not stated), 12.35%; in that of `C1CC(CN2CCc3c(nnn3CC3CC3)C2COCC2CC2)C1` (configuration not stated), -38.23%.
With `CC(=O)c1ccc(S(=O)(=O)NCc2cccnc2N(C)C)cc1`, the INHIBITION is on record as 4.18%.
With `CCCS(=O)(=O)CC(=O)Nc1ccsc1` the figure was 22%; with `NC(=O)NC1(C(=O)N2CCc3c(Cl)cccc3C2)CCCCC1`, 42.2%.
With `N#Cc1cccc(S(=O)(=O)N2CCCCC2C(N)=O)c1` (configuration not stated) the figure was 70.24%; with `Cn1cc(-n2cc3nc(N4CCOCC4)[nH]cc-3c2=O)cn1`, 13.95%.

Source of the values: ChEMBL document CHEMBL4513216, “Probing the Open Global Health Chemical Diversity Library for Multistage-Active Starting Points for Next-Generation Antimalarials” (ACS Infect Dis, 2020).
